# From PubChem BioAssay (NCATS)
# Results filed as inconclusive are left out. A call without a number means that no potency is given here. Activity calls are given as the source filed them. Unless noted, calls follow the shape of the dose curve; as a rule, active = well fitted curve in the direction sought with a large enough effect; inconclusive = small, poorly fitted or top-dose-only effect, or another doubt; inactive = no such curve, though single readings can be large; an effect the other way counts as inactive or inconclusive.
# Molecular target: Alpha-galactosidase (Coffea arabica) (UniProt Q42656)
# Assay: Counterscreen for Glucocerebrosidase Inhibitors: qHTS Assay for Coffee Bean alpha-Galactosidase at pH 4.5 (AID 957)
# Conditions: purified coffee bean alpha-galactosidase, fluorogenic substrate; series mostly up to 76.9 µM
# Summary of the method: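 Fluorogenic qHTS at pH 4.5 (citrate buffer with Tween-20): 2 nM enzyme, 80 uM 4-MU-alpha-galactoside substrate, compound titrated 0.7 nM to 77 uM, 20 min room temperature. Glycine/NaOH stop; 4-MU read Ex 365/Em 440; Hill-equation AC50 against no-enzyme and enzyme controls.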
# Chain of Alpha-galactosidase (Coffea arabica) (Q42656 whole entry, looked up): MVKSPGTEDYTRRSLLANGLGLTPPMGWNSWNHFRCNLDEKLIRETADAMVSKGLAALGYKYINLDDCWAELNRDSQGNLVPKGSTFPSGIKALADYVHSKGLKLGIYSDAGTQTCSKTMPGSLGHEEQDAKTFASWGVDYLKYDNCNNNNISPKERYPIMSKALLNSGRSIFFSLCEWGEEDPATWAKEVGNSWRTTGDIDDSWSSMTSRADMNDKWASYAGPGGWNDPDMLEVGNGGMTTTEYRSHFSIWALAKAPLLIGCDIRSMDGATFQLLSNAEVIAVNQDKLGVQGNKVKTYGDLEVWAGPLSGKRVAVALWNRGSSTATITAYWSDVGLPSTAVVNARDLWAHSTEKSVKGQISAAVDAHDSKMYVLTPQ
row,SMILES,outcome
1,O=c1[nH]c2cc(Cl)c(Cl)cc2[nH]c1=O,inactive
2,O=C1c2ccccc2-c2n[nH]c3cccc1c23,inactive
3,C=CCn1c(=O)c2c(nc(-c3ccc(S(=O)(=O)O)cc3)n2C)n(C)c1=O,inactive

# Molecular target: Alpha-galactosidase (Coffea arabica) (UniProt Q42656)
# Assay: Counterscreen for Glucocerebrosidase Inhibitors: qHTS Assay for Coffee Bean alpha-Galactosidase at pH 5.9 (AID 998)
# Conditions: coffee bean alpha-galactosidase enzyme assay; series mostly up to 76.9 µM
# Summary of the method: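 Enzyme 2 nM + cpd (0.7 nM–77 uM titration) + 4-MU-alpha-Gal 80 uM, pH 5.9 citrate/Tween-20, RT 20 min, NaOH/glycine stop pH 10, fluor 365/440. Normalized to no-enzyme and full-activity controls; Hill-fit AC50.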
row,SMILES,outcome
1,O=c1[nH]c2cc(Cl)c(Cl)cc2[nH]c1=O,inactive
2,O=C1c2ccccc2-c2n[nH]c3cccc1c23,inactive
3,C=CCn1c(=O)c2c(nc(-c3ccc(S(=O)(=O)O)cc3)n2C)n(C)c1=O,inactive

# Tested on: not listed separately
# Assay: Validation screen for inhibitors of Lassa infection (AID 463096; calls by dose curve)
# Conditions: Lassa virus infection, cell-based; series mostly up to 46.1 µM
row,SMILES,Potency
1,O=c1[nH]c2cc(Cl)c(Cl)cc2[nH]c1=O,inactive
2,CN(C)C(=O)/N=N/C(=O)N(C)C,inactive
3,C=CCn1c(=O)c2c(nc(-c3ccc(S(=O)(=O)O)cc3)n2C)n(C)c1=O,inactive

# Tested on: not listed separately
# Assay: Inducers of the Endoplasmic Reticulum Stress Response (ERSR) in human glioma: Validation (AID 504836)
# Conditions: human glioma cells, ER stress response reporter; series mostly up to 38.3 µM
# Summary of the method: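 Stably transfected U87-MG glioma cells carrying a GRP78-based luciferase sensor; 16 h compound incubation. Luminescence end-point read 10 min after Bright-Glo addition at room temperature.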
row,SMILES,outcome
1,O=c1[nH]c2cc(Cl)c(Cl)cc2[nH]c1=O,inactive
2,O=C1c2ccccc2-c2n[nH]c3cccc1c23,inactive
3,N=c1ccn2c(n1)O[C@H]1[C@H](O)[C@@H](CO)O[C@H]12,inactive
4,OC[C@H]1O[C@@H](n2cnc3c(NC4CCCC4)ncnc32)[C@H](O)[C@@H]1O,inactive
5,CN(C)C(=O)/N=N/C(=O)N(C)C,inactive
6,O=c1[nH]c(=O)n([C@H]2C[C@@H](O)[C@@H](CO)O2)cc1C=CBr,inactive
7,C=CCn1c(=O)c2c(nc(-c3ccc(S(=O)(=O)O)cc3)n2C)n(C)c1=O,inactive
